Each structure is given as a SMILES string. The campaign covered roughly 16,000 compounds. About 5,800 (36%) were called active. Inconclusive results (about 23%) are left out. The list shows a part of the results. Values without a mark were called inactive. Calls come from the whole dose curve; as a rule, active = well fitted curve in the direction sought with a large enough effect; inconclusive = small, poorly fitted or top-dose-only effect, or effect the other way; inactive = no such curve, though single readings can be large or run the other way.

The values that follow come from PubChem BioAssay AID1851 (National Center for Advancing Translational Sciences (NCATS), 2009).
% is set by controls: 0 for no effect and ±100 for the full control effect.

The target of this experiment is Cytochrome P450 2C19 (Homo sapiens) (UniProt P33261). The experiment is described as follows: Cytochrome panel assay with activity outcomes. The note with it: recombinant CYP, pro-luciferin dealkylation, luminescence, p450-cyp2c19; series mostly up to 57.1 µM; activity, negative = inhibition: at the top concentration.
Sequence of Cytochrome P450 2C19 (Homo sapiens) (P33261 whole entry, looked up): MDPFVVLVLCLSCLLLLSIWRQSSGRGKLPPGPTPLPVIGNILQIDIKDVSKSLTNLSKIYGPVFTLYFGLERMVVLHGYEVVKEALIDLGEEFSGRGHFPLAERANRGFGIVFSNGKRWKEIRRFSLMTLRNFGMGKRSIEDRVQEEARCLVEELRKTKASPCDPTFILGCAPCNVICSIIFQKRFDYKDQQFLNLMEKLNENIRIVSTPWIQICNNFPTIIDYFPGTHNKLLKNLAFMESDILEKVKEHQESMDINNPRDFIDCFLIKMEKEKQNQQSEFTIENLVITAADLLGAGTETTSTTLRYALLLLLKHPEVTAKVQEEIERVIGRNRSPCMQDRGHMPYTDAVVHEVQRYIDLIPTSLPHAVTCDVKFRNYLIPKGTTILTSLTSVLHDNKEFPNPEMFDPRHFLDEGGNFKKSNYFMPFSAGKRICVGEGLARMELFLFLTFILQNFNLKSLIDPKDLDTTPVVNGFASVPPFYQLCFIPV
As for `O=C1C2=C(NC(=S)NC2c2ccc(Cl)cc2)NC(c2ccc(Cl)cc2)N1c1ccc(Cl)cc1` (configuration not stated), the AC50 was 2.24 µM (active).

As for `CCCNC(=O)OC[C@@H]1O[C@H](CCO/N=C(\C)CCN2CCCCc3nc(C)c(C)cc32)C=C[C@@H]1Oc1ccc(OC)cc1`, the activity, negative = inhibition was -12.9% [at 11.4 µM].

With `CCC(=O)NC(=S)Nc1ccc(S(=O)(=O)NC(C)=O)cc1`, the “activity, negative = inhibition” value was -19.2%.

As to `Cc1ccc(N=C/C(C(=O)C(F)(F)F)=C(\O)c2cccs2)cc1`, the AC50 is 3.16 µM (active).

With `N[C@@H](CCCP(=O)(O)O)C(=O)O`, the “activity, negative = inhibition” value was -20.6%.

For `CCCCCC1CCC(C(=O)NNC(=S)NCC)CC1` (configuration not stated), the AC50 is 17.8 µM (active).

With `CCOC(=O)c1c(C)nc2c(c1-c1ccccc1)C(=O)CC(C)(C)C2`, the AC50 was 7.08 µM (active).

On to `O=C(COC(=O)c1ccccc1Nc1cccc(C(F)(F)F)c1)NCc1ccco1`, for which the AC50 was 2 µM (active).

For `CCOc1cc(NC(=O)c2cccs2)c(OCC)cc1NC(=O)c1ccco1`, the “activity, negative = inhibition” value was -24.3%.

Regarding `CCOC(=O)c1c(NC(=S)NC(=O)c2cnn(CC)c2)sc2c1CCC(C)C2` (configuration not stated), the “activity, negative = inhibition” value is -22%.

As for `CCOC(=O)/C(C(N)=NCCCO)=C(/O)c1ccccc1`, the “activity, negative = inhibition” value is -17.8%.

Regarding `O=C(c1ccco1)N(CCC(c1ccccc1)c1ccco1)Cc1ccco1` (configuration not stated), the AC50 is 3.98 µM (active).

Turning to `CC(C)c1ccc(CNc2cc(N3CCCC3)ccc2[N+](=O)[O-])cc1`, the AC50 was 1.78 µM (active).

In the case of `Cc1ccc(S(=O)(=O)/N=C(/Nc2c(C)n(C)n(-c3ccccc3)c2=O)c2ccc(Cl)cc2)cc1`, the “activity, negative = inhibition” value is -27.9%.

For the compound `O=C(O)CSc1nc2ccccc2[nH]1`, the activity, negative = inhibition was 5.01% [at 11.4 µM].

Turning to `CC(C)=CCC/C(C)=C/CC/C(C)=C/CSc1ccccc1C(=O)O`, the “activity, negative = inhibition” value is -8.59%.

`CC(=O)Nc1ccc2c(c1)C(=Nc1ccc(C(=O)O)cc1)c1ccccc1-2`: the activity, negative = inhibition is 24.2% [at 11.4 µM].

Regarding `O=C(CSc1nc(-c2ccccc2)nc2ccccc12)Nc1nccs1`, the “activity, negative = inhibition” value is -22.4%.

Turning to `COCCNc1ncnc2ccc(-c3cccc(NS(C)(=O)=O)c3)cc12`, the “activity, negative = inhibition” value is -14.8%.

`CC(C)=CCC/C(C)=C/CO/N=C1/C[C@@H](O)[C@@H](O)[C@@H]2[C@@H]3C(=O)N(C(C)(C)C)C(=O)[C@H]3CC[C@@H]12`: the “activity, negative = inhibition” value was -29.1% [at 11.4 µM].

Regarding `O=C(CCCNS(=O)(=O)c1cccc2nsnc12)NCCc1ccccc1`, the AC50 was 6.31 µM (active).

As to `CCc1nnc(NC(=O)CCC(=O)NCc2ccccc2OC)s1`, the “activity, negative = inhibition” value was 13.2%.

With `O=C(Nc1ncc(Cc2cc(Cl)ccc2Cl)s1)c1ccc([N+](=O)[O-])cc1`, the AC50 is 2 µM (active).

With `CN1CCN(c2ccc([N+](=O)[O-])cc2NC(=O)c2ccccc2Cl)CC1`, the “activity, negative = inhibition” value was -22%.

Regarding `S=C(S)NCCCn1ccnc1`, the activity, negative = inhibition was -30% [at 11.4 µM].

Consider `O=C(NCc1n[nH]c(=S)n1-c1cccc(Cl)c1)c1ccc(S(=O)(=O)N2CCCC2)cc1`, for which the “activity, negative = inhibition” value was -8.01%.

As for `NC(=O)Nn1c(CCC(=O)O)ccc1-c1ccc(F)cc1`, the “activity, negative = inhibition” value was -6.65%.

With `COc1ccc(N2CCN(C(=S)Nc3cc(C)ccc3C)CC2)cc1`, the AC50 was 5.62 µM (active).

Regarding `CCc1ccc(NC(=O)Cn2nc(C(F)(F)F)c3c2CCC3)cc1`, the AC50 is 7.94 µM (active).

As to `COc1cccc(NC(=S)NNC(=O)C(C)n2nc(C)c([N+](=O)[O-])c2C)c1` (configuration not stated), the AC50 is 7.94 µM (active).

As to `O=c1nc2ccccc2c2n1CC(CN1CCN(c3cccc(Cl)c3)CC1)N2` (configuration not stated), the “activity, negative = inhibition” value was -22.4%.

Regarding `COc1ccc2[nH]cc(CCNc3ncnc4ccc(-c5ccc6c(c5)OCO6)cc34)c2c1`, the AC50 is 1.58 µM (active).

For the compound `N[C@H](CCC(=O)NCC(=O)O)C(=O)O`, the “activity, negative = inhibition” value is -14.1%.

Take `Cn1nnnc1SCc1ccccc1[N+](=O)[O-]`: the AC50 was 25.1 µM (active).

Turning to `COc1ccc(-n2c(=O)c(-c3cc(F)cc(F)c3)nc3cnc(N4CCOCC4)nc32)cc1`, the “activity, negative = inhibition” value is -21.1%.

On to `COc1cc(OC)c(C2N(c3cc(C)on3)C(=O)C3CCCN32)cc1OC` (configuration not stated), for which the “activity, negative = inhibition” value is -29%.

Take `COc1cccc(-c2nccc(N(C)Cc3ccco3)n2)c1`: the AC50 was 5.01 µM (active).

For the compound `CN1CCN(c2ncnc3ccc(-c4cccc(C#N)c4)cc23)CC1`, the “activity, negative = inhibition” value is -31.3%.

In the case of `CS(=O)(=O)N1CCC2(CCN(Cc3ccncc3)CC2)CC1`, the “activity, negative = inhibition” value is -33.9%.

`COc1ccc2[nH]cc(CCNc3ncnc4ccc(-c5ccccc5CN(C)C)cc34)c2c1`: the “activity, negative = inhibition” value was -27%.

Regarding `O=C(O)CCC(=O)N1CCOc2ccc(Cl)cc21`, the “activity, negative = inhibition” value was -15.9%.

Take `COCCn1c(=O)c(-c2ccc(OC)cc2)nc2cnc(N3CCOCC3)nc21`: the “activity, negative = inhibition” value is 1.17%.

Consider `CCCCC[C@H](O)c1cccc(OCc2ccc3ccccc3n2)c1`, for which the AC50 was 6.31 µM (active).

In the case of `O=C(/C=C/c1ccccc1)NC(NC(=S)Nc1ccc(Cl)cc1)C(Cl)(Cl)Cl` (configuration not stated), the AC50 is 3.55 µM (active).

For the compound `Cc1noc(N)c1C(=O)Nc1ccc(F)cc1`, the “activity, negative = inhibition” value was -25.6%.

Take `Cc1nn2c3c(cnc2c1-c1ccccc1)C(=O)CC(c1ccccc1)C3` (configuration not stated): the AC50 was 7.08 µM (active).

In the case of `Cc1ccccc1C(=O)N1CCc2ccccc2C1`, the AC50 was 1.41 µM (active).

Take `CCCCC1CCC(c2nc(-c3ccccn3)no2)CC1` (configuration not stated): the AC50 is 22.4 µM (active).

In the case of `O=C(CN1CCc2ccccc21)NC(=O)NCc1ccco1`, the AC50 is 7.94 µM (active).

`CC(C)(C)N(NC(=O)Nc1ccc(Cl)c(Cl)c1)C(=O)c1ccccc1`: the AC50 is 1.26 µM (active).

As to `CN(C)C(=O)c1ccc(-c2ccc3ncnc(Nc4ccccc4)c3c2)cc1`, the “activity, negative = inhibition” value is 32.7%.

With `O=C(C1CCN(S(=O)(=O)c2cccc3nsnc23)CC1)N1CCn2c1nc1ccccc12`, the AC50 was 10 µM (active).

`CN(Cc1ccccc1)c1nc(-c2ccc([N+](=O)[O-])cc2)nc2ccccc12`: the “activity, negative = inhibition” value is -10.7%.

Turning to `Cc1ccccc1-n1ncc2c(SCC(=O)N3c4ccccc4CC3C)ncnc21` (configuration not stated), the AC50 was 7.08 µM (active).

`c1cncc(CNc2nc(-c3ccc4c(c3)OCO4)nc3ccccc23)c1`: the AC50 was 10 µM (active).

Take `Cc1cn([C@H]2C[C@H](O)[C@@H](COC(N)=O)O2)c(=O)[nH]c1=O`: the activity, negative = inhibition is 35.3% [at 11.4 µM].

Regarding `[N-]=[N+]=Nc1ccc(C(=O)CSC[C@@H](NC(=O)CC[C@@H](N)C(=O)O)C(=O)NCC(=O)O)cc1`, the “activity, negative = inhibition” value was -17.4%.

As to `COc1ccc(C(=O)N2CCC3(CCN(Cc4ccncc4)CC3)CC2)cc1`, the “activity, negative = inhibition” value is -24.1%.

Take `CCC(=O)N(Cc1ccco1)c1nc(-c2ccccc2)cs1`: the AC50 is 5.62 µM (active).

As to `Cc1nn(Cc2ccc([N+](=O)[O-])cc2)c(=O)n1-c1cccc(F)c1`, the AC50 is 11.2 µM (active).

Turning to `CCOc1cc(/C=N/NC(=O)CNc2cccc(C)c2)ccc1OC(=O)c1ccccc1`, the AC50 is 10 µM (active).

As for `Clc1ccccc1NN(Cc1ccccn1)c1ccccc1Cl`, the concentration at half-maximal activity (AC50) is 3.98 µM (active).

As for `c1ccc2cc(NCNc3ccc4ccccc4c3)ccc2c1`, the concentration at half-maximal activity (AC50) is 2.51 µM (active).

Turning to `CC(C)(N=NC(C)(C)C1=NCCN1)C1=NCCN1`, the activity, negative = inhibition was 30.5% [at 11.4 µM].

Take `Cc1ccc2nc(SCC(=O)c3ccc4c(c3)OCO4)[nH]c2c1`: the AC50 is 2.82 µM (active).

Consider `CN(Cc1ccccc1)S(=O)(=O)c1ccc(OCC(=O)N2CCOCC2)cc1`, for which the “activity, negative = inhibition” value is -58.2%.

On to `Cc1c(NC(=O)CSc2nnc3c4ccccc4n(CCc4ccccc4)c3n2)c(=O)n(-c2ccccc2)n1C`, for which the AC50 is 25.1 µM (active).

For `O=C(Cc1cccs1)N1CCC(c2nc3c(nnn3Cc3ccccc3Cl)c(=O)[nH]2)CC1`, the AC50 was 2 µM (active).

For the compound `CCn1cc(-c2nnnn2-c2ccc(Cl)cc2)c(=O)c2ccccc21`, the AC50 is 17.8 µM (active).

In the case of `CC(=O)OC[C@@H]1O[C@@H](O/N=C2/C[C@@H](O)[C@@H](O)[C@@H]3[C@@H]4C(=O)N(C[C@@H]5CCCO5)C(=O)[C@H]4CC[C@@H]23)[C@H](OC(C)=O)[C@H](OC(C)=O)[C@@H]1OC(C)=O`, the “activity, negative = inhibition” value was 3.68% [at 11.4 µM].

For `O=C(Oc1ccccc1)N1CCC2(CC1)CCN(c1ccncc1)CC2`, the “activity, negative = inhibition” value was -32.8%.

As for `COc1cc2c(C(=O)N3CCN(C)CC3)c(C)n(-c3ccccc3)c2cc1Br`, the AC50 was 28.2 µM (active).

Take `CCOc1ccc(-n2cc(C(=O)NCc3ccco3)c3cc(OC)c(OC)cc3c2=O)cc1`: the “activity, negative = inhibition” value is -15.5%.

In the case of `NNC(=O)CNc1cccc(Br)c1`, the activity, negative = inhibition is -2.2% [at 11.4 µM].

With `COC(=O)c1c(C)[nH]c(C)c1C(=O)c1ccccc1Cc1ccccc1`, the “activity, negative = inhibition” value is -8.63%.

`C[C@@]12C(=O)OC(=O)[C@@]1(C)[C@@H]1CC[C@@H]2O1`: the “activity, negative = inhibition” value is -37.1%.

Take `O=C(NNC(=O)C1CC(c2cccnc2)=NO1)Nc1cccc(F)c1` (configuration not stated): the “activity, negative = inhibition” value was 34.3%.

On to `O=C(O)/C=C/C(=O)Nc1ccccc1-c1ccccc1`, for which the “activity, negative = inhibition” value is -18.3%.

Take `Clc1ccccc1NN(Cc1ccncc1)c1ccccc1Cl`: the AC50 was 1.26 µM (active).

Take `Clc1ccc(-c2nnc(CCc3ccccc3)o2)c(Cl)c1`: the AC50 was 1.41 µM (active).

Turning to `Cc1nc2cnc(Oc3cccc(Cl)c3)nc2n(CCC#N)c1=O`, the “activity, negative = inhibition” value is -38%.

In the case of `NC(N)=NNC(=O)C(=O)O`, the activity, negative = inhibition is 28.3% [at 11.4 µM].

Regarding `O=C(O)CCc1ccc(-c2ccc(Cl)cc2)n1CCC(=O)O`, the “activity, negative = inhibition” value is -23.8%.

Consider `CC(Oc1ccc(Cl)cc1)C(=O)/C=C/N(C)C` (configuration not stated), for which the AC50 was 7.94 µM (active).

For `N#C/C(=C\c1cc(Cl)cc(Cl)c1O)C(=O)NC1CCCCC1`, the AC50 was 15.8 µM (active).

In the case of `COc1ccccc1-c1ccc2ncnc(Nc3ccccc3)c2c1`, the AC50 was 5.01 µM (active).

Turning to `CO/N=C(/C)CCC(=O)OC[C@@H]1O[C@H](C#Cc2ccccc2)C=C[C@@H]1Oc1ccc(C)cc1`, the AC50 is 3.98 µM (active).

For the compound `FC(F)(F)c1nc2ccccc2nc1N/N=C/c1ccc(Cl)cc1`, the AC50 is 3.55 µM (active).

`C=CCn1c(SCC(=O)Nc2c(C)n(C)n(-c3ccccc3)c2=O)nc2sc(C)c(-c3ccccc3)c2c1=O`: the AC50 was 15.8 µM (active).

Regarding `CC1(C)CC(NC(=O)c2ccc3c(c2)OCO3)CC(C)(C)N1`, the AC50 result was “inactive”.

As to `C[C@H](O/N=C1/[C@H]2O[C@@H]2[C@@H](O)[C@H]2[C@H]1CCn1c(=O)n(-c3ccccc3)c(=O)n12)c1cn([C@H]2COC[C@H]2O)nn1`, the activity, negative = inhibition is 42.5% [at 11.4 µM].

Consider `N#Cc1c(-c2ccc(Cl)cc2)nc2n(c1=O)CCCS2`, for which the AC50 is 7.94 µM (active).

For the compound `COc1ncc2nc(-c3ccc(Cl)cc3)c(=O)n(C)c2n1`, the “activity, negative = inhibition” value is 0.0431%.

As to `CC(C(=O)NC1CCCC1)N(C(=O)c1ccc(-c2ccccc2)[nH]1)c1ccccc1F` (configuration not stated), the AC50 is 3.98 µM (active).

For `Cc1ccc(-c2ccc(/C=N\NC(=O)c3cc4c(ccc5ccccc54)o3)o2)cc1[N+](=O)[O-]`, the “activity, negative = inhibition” value was -10.5%.

For `COCc1nnc(NC(=O)CCN2C(=O)c3ccccc3C2=O)s1`, the “activity, negative = inhibition” value is -6.41%.

`C(=N\Nc1nc(Nc2ccccc2)nc(N2CCOCC2)n1)/c1c[nH]c2ccccc12`: the AC50 is 8.91 µM (active).

For orientation: AC50 means the concentration giving half of the maximal activity seen.
